Reference: PubChem BioAssay AID547 (Emory University Molecular Libraries Screening Center, 2006)
In all, about 1,300 compounds went through this assay and about 10 (0.8%) were called active. What follows is part of a selection rich in actives, with near analogues and random picks from the rest. Values without a mark were called inactive. No rule for the calls is given here.

Biological target: Chaperone protein DnaK (Escherichia coli (strain K12)) (UniProt P0A6Y8)
Assay: E. coli DnaK chaperone inhibitors, primary screen, luminescence, E. coli K12 (AID 547);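 also: tested at 10 µM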
Details: DnaK chaperone assay, luminescence read-out; active compounds read low

Point of comparison: COc1cc2c(cc1OC)-c1cc(=Nc3c(C)cc(C)cc3C)n(C)c(=O)n1CC2, luminescence 2.5e+06 cps. Against it:
- NCC(O)c1ccc(O)c(O)c1 (stereo unspecified) — higher, 2.7e+06 cps
- O=C(O)c1cc(=O)c2ccc(Cl)cc2[nH]1 — higher, 2.8e+06 cps
- CN=c1nc(-c2ccccc2)n(-c2ccccc2)s1 — lower, 2.4e+06 cps
- O=S(=O)(NCCNC/C=C/c1ccc(Br)cc1)c1cccc2cnccc12 — lower, 2.4e+06 cps
- O=C(OCCN1CCCCC1)c1c[nH]c2ccccc12 — higher, 2.9e+06 cps
- O=C(O)/C(=C/c1c(C(=O)O)[nH]c2cc(Cl)cc(Cl)c12)c1ccccc1 — the same, 2.5e+06 cps
- Cc1cn([C@H]2C=C[C@@H](CO)O2)c(=O)[nH]c1=O — higher, 2.9e+06 cps
- CCN(CC)C(C)C(=O)N1c2ccccc2Sc2ccccc21 (stereo unspecified) — lower, 2.4e+06 cps
- O=C(O)c1cc2cc(Cc3cccnc3)ccc2o1 — higher, 3.2e+06 cps
- O=C(c1ccccc1)c1ccc2n1CCC2C(=O)O (stereo unspecified) — higher, 2.9e+06 cps
- C[N+](C)(C)CCOC(N)=O — higher, 2.6e+06 cps
- NCCc1cnc[nH]1 — higher, 3.3e+06 cps
- O=C(O)C1CN(CCCP(=O)(O)O)CCN1 (stereo unspecified) — higher, 2.6e+06 cps
- COc1ccccc1N1CCN(CCCCNC(=O)c2ccc3ccccc3c2)CC1 — higher, 2.7e+06 cps
- O=C(/C=C/c1ccc(O)c(O)c1)OCCc1ccccc1 — higher, 3e+06 cps
- C[C@@H]1C(=O)NC2=Nc3cccc(Cl)c3CN21 — lower, 2.4e+06 cps
- COc1cc(C(O)CO)ccc1O (stereo unspecified) — higher, 2.8e+06 cps
- CNCCNS(=O)(=O)c1cccc2cnccc12 — higher, 2.6e+06 cps

For Nc1c(S(=O)(=O)O)cc(Nc2ccc(Nc3nc(Cl)nc(Nc4ccc(S(=O)(=O)O)cc4)n3)c(S(=O)(=O)O)c2)c2c1C(=O)c1ccccc1C2=O, the luminescence was 1.6e+06 cps (active).
With O=C(O)C1=CC(=C(c2ccc(O)c(C(=O)O)c2)c2ccc(O)c(C(=O)O)c2)C=CC1=O the luminescence was 1.2e+06 cps (active).
